Our source for the composite z-score and composite Z-score values is PubChem BioAssay.

Active and inactive are the calls of the source.

The target of assay [1] is Albumin (Bos taurus) (UniProt P02769). As to the kind of experiment: compounds binding labelled BSA control protein – biochemical, small-molecule microarray, Alexa647 label, 635/667 nm fluorescence, artefact control for SMM control protein annotation, profiling panel (AID 1118).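 Further: score merges 667 nm emission intensity and signal-to-noise per printed compound spot.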 The following applies: BSA-A647 binding, fluorescence 635 nm, higher = more signal.
Sequence of Albumin (Bos taurus) (P02769 whole entry, looked up): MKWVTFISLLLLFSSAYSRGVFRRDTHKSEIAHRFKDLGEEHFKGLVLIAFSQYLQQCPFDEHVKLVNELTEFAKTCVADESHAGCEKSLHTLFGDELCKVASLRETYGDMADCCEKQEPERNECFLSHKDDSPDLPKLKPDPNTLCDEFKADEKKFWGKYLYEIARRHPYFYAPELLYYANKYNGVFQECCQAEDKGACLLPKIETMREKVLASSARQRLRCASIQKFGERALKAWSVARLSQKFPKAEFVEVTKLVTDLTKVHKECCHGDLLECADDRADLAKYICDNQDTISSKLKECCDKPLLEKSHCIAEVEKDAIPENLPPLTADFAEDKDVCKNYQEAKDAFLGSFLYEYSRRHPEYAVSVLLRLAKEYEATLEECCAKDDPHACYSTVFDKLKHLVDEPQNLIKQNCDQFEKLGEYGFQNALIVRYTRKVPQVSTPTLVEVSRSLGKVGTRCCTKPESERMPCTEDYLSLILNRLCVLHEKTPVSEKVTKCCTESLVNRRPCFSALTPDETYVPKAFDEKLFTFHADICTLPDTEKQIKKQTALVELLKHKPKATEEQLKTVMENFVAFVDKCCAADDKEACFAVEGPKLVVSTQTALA
A short description of assay [2]: probe aXIP binding to arrayed compounds – biochemical, NeuroSMM set, 635/667 nm fluorescence, primary screen (AID 1119).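 Further: probe is the protein aXip251-270 applied at 1 µg/mL to compound-printed slides; binding of probe to printed compounds measured as 667 nm fluorescence plus signal to noise.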 The following applies: small-molecule microarray, higher = more signal, called active from +8 up or from −8 down.
A short description of assay [3]: probe aNOTCH3 binding on compound microarray – biochemical, small-molecule microarray, 635/667 nm fluorescence, primary screen (AID 1120).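 Further: probe is a biotin-tagged antibody raised against NOTCH3 rather than NOTCH3 protein; score merges spot fluorescence near 667 nm with spot signal to noise.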 The following applies: higher = more signal.
Assay [4] can be described thus: probe aNOTCH2 binding on compound microarray – biochemical, small-molecule microarray, 635/667 nm fluorescence, primary screen (AID 1121).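 Further: score merges feature fluorescence read at 667 nm with its signal to noise.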 The following applies: higher = more signal.
For assay [5], the target named is Carbonic anhydrase 2 (Homo sapiens) (UniProt P00918). The experiment in a line: compounds binding carbonic anhydrase 2 – biochemical, small-molecule microarray, Alexa647-labelled CAII, profiling panel (AID 1122). The following applies: CAII-A647 binding fluorescence, higher = more signal.
Assay [6] can be described thus: COS7 lysate on small-molecule microarray, probe aHis, 635 nm (AID 1123).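 Further: z-score combines 667nm fluorescence intensity with signal-to-noise per printed compound spot.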 The following applies: COS7 cell lysate, fluorescence, higher = more signal.
Assay [7] is described as follows: probe aLAP1 signal on lysate-treated microarray – cell lysate, small-molecule microarray, COS7 lysate, primary screen (AID 1124).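 Further: lysate comes from COS7 cells expressing LAP1 and is applied at 0.3 µg/mL; score merges spot fluorescence near 667 nm with signal-to-noise over triplicate slides.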 The following applies: probe aLAP1, fluorescence, higher = more signal.
In assay [8] the test system is Sam68 (KHDRBS1). The experiment in a line: compounds binding KHDRBS1 protein – biochemical, small-molecule microarray, 635 nm fluorescence, primary screen (AID 1125).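 Further: score merges 667 nm channel intensity with signal to noise over triplicate slides.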 The following applies: higher = more signal.
In assay [9] the test system is Chordin-like protein 2 (CHRDL2). The experiment in a line: compounds binding chordin-like 2 – biochemical, small-molecule microarray, 635 nm fluorescence, primary screen (AID 1126).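 Further: printed compound slides probed with Chrdl2 protein at 4 µg/mL for 1 h at 4 C; score merges 667 nm emission intensity with signal to noise over three replicate slides.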 The following applies: fluorescence 635 nm, higher = more signal.
Assay [10] concerns the target Concanavalin-A (Canavalia ensiformis) (UniProt P02866). As to the kind of experiment: compounds binding concanavalin A lectin – biochemical, small-molecule microarray, Alexa647 label, 635 nm, artefact control for SMM control protein annotation, primary screen (AID 1127).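 Further: z combines 667 nm emission intensity with signal-to-noise across three replicate slides.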 The following applies: ConA-A647 binding fluorescence, higher = more signal.

Sequence of Concanavalin-A (Canavalia ensiformis) (P02866 whole entry, looked up): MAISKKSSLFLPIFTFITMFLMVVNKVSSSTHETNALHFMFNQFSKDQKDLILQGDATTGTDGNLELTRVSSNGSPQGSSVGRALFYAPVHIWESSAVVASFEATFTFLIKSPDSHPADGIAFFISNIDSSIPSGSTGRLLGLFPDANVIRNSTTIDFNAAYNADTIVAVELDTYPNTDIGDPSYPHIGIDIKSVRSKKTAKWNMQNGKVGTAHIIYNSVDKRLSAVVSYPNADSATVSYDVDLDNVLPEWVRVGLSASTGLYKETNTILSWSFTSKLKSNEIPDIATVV

Take `CCOC(=O)C=Cc1cc(F)ccc1O`: the composite z-score was -0.0584 in [1]; -0.0324 in assay [3]; -0.0995 in [4]; 0.384 in assay [5]; 0.149 in [6]; 0.0926 in [7]. Moreover, the values for the composite z-score in assay [8], in assay [9] and in assay [10] were 0.161, 0.133 and 0.126, respectively. Moreover, the composite Z-score in assay [2] is -0.276 (inactive).
For `C=CCC(OC(C)=O)[C@@H]1[C@@H](N(Cc2ccc(-c3cccc(C(F)(F)F)c3)o2)C(=O)Cc2ccc(OC)cc2)c2cc(OCCCO)ccc2N1C(=O)Cc1ccc2ccccc2c1` (stereo not given in full), the composite z-score in assay [1] was 0.315; in assay [3] it was -0.158; in assay [4], -0.14; in [5], -0.121; in assay [6] it was 0.631; in [7] it was -0.31. The composite z-score in assay [8] is -0.0204; in assay [9], -0.0929; in assay [10], -0.0477. For the same compound, the composite Z-score in [2] was -0.0998 (inactive).
Regarding `COCC(=C=CC[C@H](O)c1cccc(OCCO)c1)C[C@H](O)COCc1ccccc1`, the composite z-score in assay [1] came to 0.484; in assay [3] it was 0.187; in [4], 0.104; in assay [5], 0.742; in [6], 2.13; in assay [7], 0.66. Moreover, the values for the composite z-score in assay [8], in assay [9] and in [10] were 0.938, -0.227 and -0.564, respectively. Besides, in [2], the composite Z-score was -0.141 (inactive).
On to `O=C(O)[C@H]1C[C@H]2C(=O)N[C@@H](Cc3ccccc3)C(=O)N2[C@H]1c1cccc(OCCO)c1`, for which the composite z-score was -1.09 in assay [1]; 0.182 in [3]; -0.0609 in assay [4]; 0.634 in assay [5]; 0.26 in [6]; -0.0699 in assay [7]. For the same compound, the composite z-score in [8] was 1.05; in assay [9], 1.01; in [10], 0.95. Moreover, the composite Z-score in assay [2] is 0.309 (inactive).
Regarding `COc1ccc(C(O)C2C=CC3C(=O)N(c4ccccc4)C(=O)C3N2Nc2ccccc2F)cc1` (stereo not given), the composite z-score stood at 0.894 in assay [1]; 0.154 in assay [3]; 0.12 in assay [4]; 0.399 in assay [5]; 1.69 in assay [6]; 1.14 in assay [7]. In addition, the composite z-score is 1.2 in assay [8], -0.798 in [9] and 0.515 in [10]. The composite Z-score in assay [2] is 0.319 (inactive).
`COCCOC(=O)N1C(=O)[C@@]2(c3cc(C#Cc4ccc(OC)cc4)ccc31)[C@H](c1ccc(OCCO)cc1)N1[C@H](c3ccccc3)[C@H](c3ccccc3)OC(=O)[C@H]1[C@@H]2C(=O)Nc1nc2ccccc2s1`: the composite z-score in [1] is 0.862; in [3] it was -0.0967; in assay [4], 0.0402; in assay [5], 0.309; in assay [6], 1.3; in [7], 0.176. For the same compound, the values for the composite z-score in [8], in assay [9] and in assay [10] were 1.29, -0.122 and 1.13, respectively. In assay [2], the composite Z-score was -0.436 (inactive).
As for `CO[C@H]1O[C@H](CO)[C@@H](OC(=O)CCc2ccccc2)[C@H](OC(=O)c2cc3ccccc3[nH]2)[C@H]1OC(=O)c1cc2ccccc2[nH]1`, the composite z-score was 0.777 in [1]; -0.0284 in assay [3]; -0.223 in assay [4]; 0.68 in assay [5]; 0.78 in assay [6]; -0.206 in assay [7]. The composite z-score in assay [8] was determined as 1.22; in [9], 0.453; in [10], 1.09. Also, the composite Z-score in assay [2] is -0.134 (inactive).
Regarding `C=CCNC(=O)[C@H]1[C@@H]2C(=O)O[C@@H](c3ccccc3)[C@@H](c3ccccc3)N2[C@@H](c2ccc(OCCO)cc2)[C@]12C(=O)N(C(=O)OCCOC)c1ccc(C#Cc3ccc(OC)cc3)cc12`, the composite z-score in assay [1] was 0.358; in assay [3], 0.154; in assay [4], -0.0995; in assay [5] it was 0.447; in assay [6], 0.656; in assay [7] it was 0.636. Moreover, the results for the composite z-score in [8], in [9] and in assay [10] were 1.3, 0.302 and 1.09, respectively. For the same compound, in assay [2], the composite Z-score is -0.292 (inactive).
As to `CCCNC(=O)[C@@]1(C)c2ccccc2C(=O)N(Cc2ccccc2)[C@H]1c1ccc(CO)cc1`, the composite z-score in assay [1] is 0.0799; in [3] it was -0.128; in [4], 0.0313; in assay [5], 0.71; in assay [6] it was 2.68; in [7], 0.931. The figures for the composite z-score in [8], in assay [9] and in assay [10] were 0.526, -1.13 and 0.657, respectively. The composite Z-score in assay [2] is 2.55 (inactive).
`C=C(/C(=C/C[C@H](OC(=O)c1ccncc1)c1ccccc1OCCO)c1cnc2ccccc2c1)C(C)C`: the composite z-score is 0.706 in [1]; 0.145 in assay [3]; -0.126 in assay [4]; 0.566 in assay [5]; 0.443 in [6]; 0.0737 in assay [7]. Further, the results for the composite z-score in [8], in assay [9] and in [10] were 1.31, 1.18 and 1.19, respectively. Also, the composite Z-score in assay [2] was 0.0746 (inactive).
As to `CCCNC(=O)[C@@]1(Sc2ccc(C)cc2)CC(=O)N(C2CCCCC2)[C@@H]1c1ccc(CO)cc1I`, the composite z-score in assay [1] was 0.207; in [3], -0.147; in [4] it was -0.132; in assay [5], 0.439; in assay [6], 1.47; in assay [7], 0.207. For the same compound, the results for the composite z-score in [8], in [9] and in assay [10] were 0.65, -0.501 and 0.298, respectively. The composite Z-score in assay [2] was 0.73 (inactive).
As to `CCOC(=O)C1=C[C@@H](C(C)(C)C)N(S(=O)(=O)c2ccc(C)cc2)[C@H]1c1ccc(C)cc1`, the composite z-score in [1] was 0.804; in [3] it was 0.305; in assay [4], 0.0554; in assay [5], 0.263; in assay [6], 2.49; in [7], 0.512. Also, the composite z-score in [8] was determined as 1.29; in [9], 0.205; in assay [10], 1.18. Also, the composite Z-score in [2] is 0.403 (inactive).
`CC(C)[C@H]1NC(=O)[C@@]23C(=O)N[C@@H](Cc4ccccc4)C2[C@H](C)[C@@]2(C)O[C@H]2C3/C=C/CCC/C=C/CNC(=O)[C@H](Cc2ccccc2)NC1=O` (stereo not given in full): the composite z-score in assay [1] is 0.347; in assay [3], -0.213; in [4] it was -0.131; in assay [5], 0.427; in [6], 0.892; in assay [7], -0.0328. Besides, the composite z-score is 0.86 in assay [8], 0.213 in assay [9] and -0.464 in assay [10]. The composite Z-score in assay [2] is -0.0159 (inactive).
